Reference: PubChem BioAssay AID2551 (National Center for Advancing Translational Sciences (NCATS), 2010)
Screen size: about 310,000 compounds; about 17,000 (5.5%) were called active. Inconclusive results (about 11%) are left out. The sample as a whole holds a higher share of actives than the screen did. A number with no mark means an inactive call. The call rests on the fitted dose curve; in most records, active means well fitted inhibition curve with a large enough effect; inconclusive means small, poorly fitted or top-dose-only effect, or effect the other way; inactive means no such curve, though single readings can be large or run the other way.

These compounds were tested against Nuclear receptor ROR-gamma (Mus musculus) (UniProt P51450) (assay: qHTS for inhibitors of ROR gamma transcriptional activity). Conditions: Drosophila S2 Gal4-RORgamma UAS-luciferase reporter, 20 h; series mostly up to 53.6 µM; activity change, negative = inhibition: at the top concentration.
Nuclear receptor ROR-gamma (Mus musculus), sequence (P51450 whole entry, looked up, the tested form may be a part): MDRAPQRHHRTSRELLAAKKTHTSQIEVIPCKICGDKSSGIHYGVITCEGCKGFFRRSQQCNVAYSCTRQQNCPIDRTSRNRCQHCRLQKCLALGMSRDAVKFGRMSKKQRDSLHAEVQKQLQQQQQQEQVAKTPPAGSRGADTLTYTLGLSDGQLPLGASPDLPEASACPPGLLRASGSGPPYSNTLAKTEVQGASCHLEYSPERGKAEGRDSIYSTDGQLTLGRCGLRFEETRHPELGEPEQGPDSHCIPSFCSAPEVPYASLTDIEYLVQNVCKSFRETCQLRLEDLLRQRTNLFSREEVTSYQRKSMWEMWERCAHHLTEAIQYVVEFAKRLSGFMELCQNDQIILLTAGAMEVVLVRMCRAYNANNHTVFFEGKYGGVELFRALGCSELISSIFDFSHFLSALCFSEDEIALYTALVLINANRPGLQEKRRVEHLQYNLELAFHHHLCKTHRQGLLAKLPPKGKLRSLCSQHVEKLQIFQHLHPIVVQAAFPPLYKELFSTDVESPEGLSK
Method in brief: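 Luciferase reporter read in Schneider cells carrying Gal4-RORγ (mouse) and UAS-Photinus luciferase; cells given compound 1 h before 700 uM copper sulfate induction, then incubated 20 h at ambient temperature.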
Further: nearly all actives have a fitted effect of over 60% in size.
On the % scale 0 is the no-effect control and ±100 the full control effect; potency means the concentration at half of the fitted maximal effect.

SMILES | activity change, negative = inhibition | Potency
COc1cc2c(cc1OC)CN(CC(=O)Nc1ccc(F)cc1)CC2 | -11.1% | –
Cc1ccc(Oc2nc(-c3ccccn3)nc3ccccc23)cc1 | – | 0.251 µM (active)
C=CCNC(=O)CSc1nc2scc(-c3ccco3)c2c(=O)n1CC=C | 2.33% | –
Cc1cc(=O)n2nc(N3CCC(C(=O)Nc4c(F)c(F)c(F)c(F)c4F)CC3)sc2n1 | 8.27% | –
CCc1ccc(OCC(O)CN2CCN(CCO)CC2)cc1 (stereo unspecified) | 6.29% | –
CC(=O)c1ccc(N2CCN(CC(=O)Nc3ccccc3N3CCOCC3)CC2)cc1 | 32.1% | –
COc1ccc(OC)c(S(=O)(=O)n2c([N+](=O)[O-])cnc2C)c1 | -5.1% | –
Cc1ccc(S(=O)(=O)NC(=O)c2cccc(C)c2)cc1 | 0.442% | –
CCCCNC(=O)c1ccc(-n2c(=S)[nH]c3ccccc3c2=O)cc1 | -16.4% | –
Cc1cccc(OCCNC(=S)NC(=O)c2cccnc2)c1 | – | 10 µM (active)
Cc1ccc(C(=O)N/C(=C\c2cn(C)c3ccccc23)C(=O)N2CCN(C)CC2)cc1 | 3.55% | –
CCOC(=O)c1ccccc1NC(=O)COC(=O)CCC(=O)N1CCOCC1 | 2.27% | –
O=C(NNC(=S)NCCCN1CCOCC1)c1ccncc1 | 0.729% | –
Cc1nc2ccccc2c(=O)n1Cc1ccc([N+](=O)[O-])cc1 | -3.36% | –
COc1cccc(NC(=O)C(=O)c2cn(CC(=O)N3CCOCC3)c3ccccc23)c1 | 28.9% | –
CCOC(=O)N1CCN(C(=O)COc2ccc(Cl)cc2C)CC1 | -1.24% | –

SMILES | activity change, negative = inhibition | Potency
CCC1=C/C(=C\c2ccc3c(c2)OCO3)C(=O)S1 | 24.2% | –
COc1ccccc1NC(=O)/C=C/C(N)=O | – | 4.47 µM (active)
O=C(CCC(=O)c1cccs1)NC1CCCCCC1 | 9.7% | –
CSc1ccccc1OCc1cc(C(=O)N(C)CCc2c(C)n[nH]c2C)no1 | -3.27% | –
Cc1nn(-c2ccccc2)c(Cl)c1/C=C/C(=O)c1ccc(O)cc1 | 33.8% | –
Cc1cccc(NC(=S)NCCc2ccc(Cl)cc2)c1C | – | 5.62 µM (active)
CCSc1nc2sc3c(c2c(=O)[nH]1)CC(C)(C)OC3 | -2.33% | –
Cc1ccc(CS(=O)Cc2ccc(C(=O)N3CCOCC3)o2)cc1 (stereo unspecified) | 8.91% | –
COC(=O)CCc1ccccc1S(=O)(=O)N(CCC(=O)OC)Cc1ccccc1 | -5.18% | –
Cc1ccc(-n2nc3c(=O)n(C(C)C(=O)NCc4ccc5c(c4)OCO5)nc(C)c3c2C)cc1 (stereo unspecified) | 26.2% | –
COc1cc(/C=C(\C#N)c2nc3c(s2)CC(C)CC3)ccc1O (stereo unspecified) | – | 1.41 µM (active)
COc1ccccc1OCC(=O)Nc1c2c(nn1-c1ccc(F)cc1)CS(=O)(=O)C2 | 21.6% | –
CCNC(=O)CCc1nc(-c2ccc(C(C)(C)C)cc2)no1 | – | 0.0447 µM (active)
COc1ccc(C2c3[nH]c4ccccc4c3C[C@H]3C(=O)N(CC(C)C)CC(=O)N23)c(OC)c1 (stereo partly specified) | 19.1% | –
C=CCn1c(SCC(=O)NC)nnc1C12CC3CC(CC(C3)C1)C2 | -9.51% | –
